Source: PubChem BioAssay (National Center for Advancing Translational Sciences (NCATS))
S-ASM inh = human S-ASM enzyme inhibition; P17405; AID 504937; 340,000 tested, 0.006% active; placental ASM, HMU-PC fluorogenic substrate, 60 min; Potency, µM (doses to about 57.5 µM), actives largely listed as inhibitors
Target sequence (P17405 47-631 limits assumed): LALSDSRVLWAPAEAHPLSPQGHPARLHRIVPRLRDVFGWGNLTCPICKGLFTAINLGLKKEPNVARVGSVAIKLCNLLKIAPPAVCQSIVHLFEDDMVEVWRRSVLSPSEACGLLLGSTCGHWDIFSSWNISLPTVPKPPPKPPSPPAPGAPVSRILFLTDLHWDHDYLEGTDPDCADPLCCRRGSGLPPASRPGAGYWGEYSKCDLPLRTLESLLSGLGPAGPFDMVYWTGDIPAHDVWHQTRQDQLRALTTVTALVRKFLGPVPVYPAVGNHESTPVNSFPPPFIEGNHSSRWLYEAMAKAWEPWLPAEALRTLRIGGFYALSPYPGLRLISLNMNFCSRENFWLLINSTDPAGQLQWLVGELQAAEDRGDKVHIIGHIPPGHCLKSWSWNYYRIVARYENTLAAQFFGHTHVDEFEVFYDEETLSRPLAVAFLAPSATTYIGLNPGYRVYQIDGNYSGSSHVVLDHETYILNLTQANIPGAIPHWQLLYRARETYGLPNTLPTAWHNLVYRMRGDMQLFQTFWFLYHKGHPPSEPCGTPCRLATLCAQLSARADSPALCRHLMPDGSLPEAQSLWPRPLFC
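Fluorescence read-out (Ex 386 nm, Em 447 nm) after stopping the reaction at pH 10. Enzyme: ASM from human placenta; substrate HMU-PC0, 9 uM final; 60 min, 37 °C. Compound preincubation 10 min, ambient temperature.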
DT40 TDP1 CPT = growth inhibition of DT40 Tdp1-/-;hTDP1 cells with camptothecin (screen for TDP1 inhibitors); chicken DT40 Tdp1-/-;hTDP1 cells + 20 nM CPT, ATP luminescence, 48 h; Potency, µM (doses to about 46.2 µM), actives largely listed as inhibitors; 420,000 tested, 12% active; AID 686979; further: nearly all actives have a fitted effect of over 55% in size
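Chicken DT40 Tdp1-/- cells stably complemented with human TDP1 were seeded at 400 cells/well in medium containing 20 nM camptothecin, exposed to pin-transferred compounds, and grown at 37 °C for at least 48 hr. Viability was read as ATP luminescence.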
TDP1 cell noCPT = qHTS for Inhibitors of human tyrosyl-DNA phosphodiesterase 1 (TDP1): qHTS in cells in absence of CPT. AID 686978, 2013. Potency, µM (series often up to 46.2 µM), hits mostly inhibitors. DT40 Tdp1-/- hTDP1 cells, no CPT, ATP luminescence, 48 h. 420,000 tested, 15% active; further: nearly all actives have a fitted effect of over 55% in size
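DT40 Tdp1-/-;hTDP1 cells, no CPT (DMSO vehicle only), 400 cells/well; compounds pin-transferred; ≥48 hr, 37 °C; CellTiter-Glo 30 min RT dark, luminescence read.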
IL1B secr inh = inflammasome signaling inhibition, IL-1 beta readout; THP-1 LPS/ATP IL-1B secretion, AlphaLISA, 16 h; stronger effect = lower value; activity change, % at 57.5 µM; 360,000 tested, 4.7% active; AID 743279; in the data active means activity change below about -50%; inconclusive means mostly about -30% to -49%
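Secreted IL-1B measured by AlphaLISA bead assay after 16 h compound exposure of THP-1 cells; compounds (final up to 57.5 uM) added 1 h before LPS (250 ng/mL) and ATP (1.25 mM) stimulation; lower signal means less secretion.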
TGFb SMAD3 inh = TGF-b pathway inhibition. HepG2 CAGA-GFP TGF-b/SMAD3 reporter, GFP fluorescence, 18 h; TGF-beta stimulated, 500 pg/mL final. 410,000 tested, 1.2% active. Potency, µM (doses to about 46.1 µM), usual class: inhibitors; further: nearly all actives have a fitted effect of over 65% in size
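HEPG2 CAGA-GFP cells (1000/well, DMEM with 1% FBS) were pre-incubated 2 h at 37 degrees C, given compound by pin tool, then stimulated with TGF-beta at 500 pg/mL final for 18 h before per-cell GFP fluorescence imaging.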
HepG2 viability = kills HepG2 cells in TGF-b inhibitor counter-screen | HepG2 CAGA-GFP viability, ATP luminescence, 18 h | 410,000 tested, 0.76% active | Potency, µM (doses to about 46.1 µM), most hits filed as cytotoxic | AID 588856
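HepG2 CAGA-GFP cells (1000/well, DMEM with 1% FBS) received compound, then TGF-beta at 500 pg/mL final, and were incubated 18 hours at 37 degrees C. Viability was read by CellTiter-Glo luminescence. Media-only wells were set as complete cell-killing and DMSO as no toxicity.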
Of the large screens only hits and unclear results are named; the others gave an inactive call. The list is not random: actives were taken first. Their share in the collection is about 19%. Unless noted, the call rests on the fitted dose curve; in most records, active means well fitted curve in the direction sought with a large enough effect; inconclusive means small, poorly fitted or top-dose-only effect, or another doubt; inactive means no such curve, though single readings can be large; an effect the other way counts as inactive or inconclusive.

O=c1ccc2ccccc2c2ccccc12	DT40 TDP1 CPT 2.91µM, TDP1 cell noCPT 2.59µM, IL1B secr inh -115.4, TGFb SMAD3 inh 12.6µM (no result: S-ASM inh)
COc1ccc(C)cc1-n1c(SCC(=O)NCc2ccco2)nc2c([nH]c3ccccc32)c1=O	DT40 TDP1 CPT inconclusive, TDP1 cell noCPT inconclusive (no result: S-ASM inh, IL1B secr inh)
COc1ccc(-c2csc3nc(C)nc(N4CCN(C(C)=O)CC4)c23)cc1OC	TDP1 cell noCPT inconclusive
COc1cc(OC)cc(C(=O)Nn2cc(C(=O)Nc3ccc(F)cc3F)c3ccccc3c2=O)c1	DT40 TDP1 CPT 13µM, TDP1 cell noCPT inconclusive, TGFb SMAD3 inh inconclusive (no result: S-ASM inh)
O=C(NCCc1cn2ccccc2n1)c1ccccc1F	none
Cc1ccc(CNC(=O)C(C)n2c(=O)cc(C(F)(F)F)c3c(C)nn(C)c32)cc1 (stereo not drawn)	DT40 TDP1 CPT 25.9µM, TDP1 cell noCPT inconclusive (no result: S-ASM inh, IL1B secr inh)
COc1ccc(C=NNC(=O)NN=Cc2ccc(OC)c(OC)c2)cc1OC	DT40 TDP1 CPT inconclusive, TDP1 cell noCPT 21µM, IL1B secr inh inconclusive
COc1cccc2[nH]c3c(Cl)ncnc3c12	TDP1 cell noCPT inconclusive (no result: IL1B secr inh)
COc1ccc(S(=O)(=O)NCCC(=O)OCC(=O)NC2CC2)cc1	none
O=C(CN1C(=O)S/C(=C/c2ccncc2)C1=O)Nc1ccccc1	DT40 TDP1 CPT 23.1µM, TDP1 cell noCPT inconclusive
COc1ccccc1CNC(=O)c1cc2ccc3ccc(C)[nH]c3c2n1	DT40 TDP1 CPT 18µM, TDP1 cell noCPT 16µM, TGFb SMAD3 inh inconclusive (no result: S-ASM inh, IL1B secr inh)
CCNc1nc(NC(C)C)nc(N(n2cnnc2)S(=O)(=O)c2ccc(C)cc2)n1	TDP1 cell noCPT inconclusive
CCC1CCCCN1CCCNC(=O)Cn1nc(C)n2nc(-c3ccccc3)cc2c1=O (stereo not drawn)	IL1B secr inh inconclusive
Cc1cccc(N2CCN(CC(=O)Nc3ccc(S(=O)(=O)N4CCOCC4)cc3)CC2)c1C	DT40 TDP1 CPT 15µM, TDP1 cell noCPT 9.2µM, TGFb SMAD3 inh inconclusive
COc1cc(C(=O)OCc2nc3ccsc3c(=O)[nH]2)c([N+](=O)[O-])cc1OC	none
Cc1sc(-n2cccc2)c(C(C)NC(=O)Nc2cccc(C(F)(F)F)c2)c1C (stereo not drawn)	DT40 TDP1 CPT inconclusive, TDP1 cell noCPT 21µM (no result: S-ASM inh, IL1B secr inh, TGFb SMAD3 inh)
CC(=O)c1cccc(NC(=O)CCc2nc3sc4c(c3c(=O)[nH]2)CCCC4)c1	DT40 TDP1 CPT inconclusive, TDP1 cell noCPT 13µM
O=C(CCC1CCCN(C(=O)c2ccc3c(c2)OCCO3)C1)NCc1ccccc1F (stereo not drawn)	none
NC(=O)C1CCN(C(=O)C2CCC(=O)N(Cc3ccc(Cl)cc3)C2)CC1 (stereo not drawn)	none
CCOC(=O)Cn1c(=N)n(CCOc2ccc3ccccc3c2)c2ccccc21	DT40 TDP1 CPT 18µM, TDP1 cell noCPT inconclusive, TGFb SMAD3 inh 11µM
CC(C)Cn1cc(NC(=O)Nc2cccc(C(F)(F)F)c2)c2ccccc2c1=O	DT40 TDP1 CPT 20.6µM, TDP1 cell noCPT inconclusive, TGFb SMAD3 inh inconclusive (no result: S-ASM inh, IL1B secr inh)
COc1ccc(NC(=O)N(CCC(C)C)C(C)c2ccccn2)c(OC)c1 (stereo not drawn)	DT40 TDP1 CPT 23.1µM, TDP1 cell noCPT inconclusive
Cc1cc(C)[n+]2[nH]c(N)c(N=Nc3ccccc3)c2n1	DT40 TDP1 CPT inconclusive, TDP1 cell noCPT 16µM, HepG2 viability 13µM
O=C(CCN1C(=O)C2CCCCC2C1=O)Nc1nc(-c2ccc(F)c(F)c2)cs1 (stereo not drawn)	DT40 TDP1 CPT inconclusive, TDP1 cell noCPT 18µM, IL1B secr inh inconclusive
O=C(C[C@H]1C/C=C/CC[C@H](Cc2ccc(F)cc2)C(=O)O[C@H](c2ccccc2)CNC1=O)NCCO	DT40 TDP1 CPT inconclusive, TDP1 cell noCPT inconclusive
COCC1CCN(C(=O)C2CCC(=O)N(CCc3cccc(F)c3)C2)CC1 (stereo not drawn)	none
